Screening data: PubChem BioAssay, several laboratories
SKN-1 block: suppressors of acrylamide-induced Pgst-4::GFP reporter in worms, primary screen, SKN-1 inhibitor project, whole organism, uHTS, GFP/RFP fluorescence ratio, strain VP596 | C. elegans VP596 Pgst-4::GFP/RFP ratio, 24 h | inhibition, % at 21.8 µM | hit rate 0.49% among 360,000;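 active means interference check ratio from 0.5 to 1.5 plus GFP to RFP signal ratio inhibition reaching or exceeding a fixed threshold, cut at about 30% in these data, passing the limit was not always enough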
Myeloid diff 2: induction of myeloid progenitor differentiation, primary screen, cell-based, flow cytometry, MLPCN library; calls only at 10 µM; hit rate 1% among 360,000; ER-HoxA9 myeloid progenitors, lysozyme-GFP differentiation; AID 624256, 2012;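 active means normalized GFP-positive differentiation at or above the plate's own cutoff, the solvent-only control mean plus 3 SD; inconclusive means no clear call, values can overlap the other calls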;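 further: cells exposed to compound for four days before flow analysis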
M1 PAM: human M1 muscarinic receptor positive allosteric modulators, primary screen, CHO-K1 cells, Fluo-8 calcium fluorescence, 1536-well. CHO-K1 hM1, ACh EC20; 0% = ACh EC20, 100% = maximal ACh. Muscarinic acetylcholine receptor M1 (Homo sapiens), P11229. hit rate 0.088% among 360,000. activation, % at 3 µM; in the data active means activation above about 19%, passing the limit was not always enough
M1 ag: human M1 muscarinic receptor agonists, primary screen, Fluo-8 calcium fluorescence, CHO-K1 cells, HTS; hit rate 0.33% among 360,000; CHO-K1 hM1, agonist mode; 0% DMSO, 100% acetylcholine EC100; activation, % at 3 µM;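 active means activation above the run's mean compound activation plus 3 SD, cut at about 16% in these data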;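 further: peak over basal fluorescence ratio within a 140 s kinetic read after compound addition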
M1 antag: human M1 muscarinic receptor antagonists, primary screen, CHO-K1 cells, Fluo-8 calcium fluorescence, 1536-well; hit rate 1.3% among 360,000; Muscarinic acetylcholine receptor M1 (Homo sapiens), P11229; AID 588852, 2011; CHO-K1 hM1, ACh EC80 antagonist; inhibition, % at 3 µM;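 active means percent inhibition above its own plate's cutoff, namely the mean of that plate's compound wells plus 3 SD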;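 further: peak over basal fluorescence ratio during 140 s after agonist addition; 0% = ACh EC80 plus DMSO and 100% = DMSO alone without agonist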
ATG4B inhibitor: ATG4B protease inhibitors, primary screen, biochemical, fluorescence, uHTS. Cysteine protease ATG4B (Homo sapiens), Q9Y4P1. ATG4B cleavage of LC3-PLA2, NBD-HPC fluorescence, 1 h. inhibition, % at 8.33 µM. hit rate 0.51% among 340,000. AID 504462, 2011; in the data active means inhibition above about 40%
Target sequence (Q9Y4P1 whole entry, looked up): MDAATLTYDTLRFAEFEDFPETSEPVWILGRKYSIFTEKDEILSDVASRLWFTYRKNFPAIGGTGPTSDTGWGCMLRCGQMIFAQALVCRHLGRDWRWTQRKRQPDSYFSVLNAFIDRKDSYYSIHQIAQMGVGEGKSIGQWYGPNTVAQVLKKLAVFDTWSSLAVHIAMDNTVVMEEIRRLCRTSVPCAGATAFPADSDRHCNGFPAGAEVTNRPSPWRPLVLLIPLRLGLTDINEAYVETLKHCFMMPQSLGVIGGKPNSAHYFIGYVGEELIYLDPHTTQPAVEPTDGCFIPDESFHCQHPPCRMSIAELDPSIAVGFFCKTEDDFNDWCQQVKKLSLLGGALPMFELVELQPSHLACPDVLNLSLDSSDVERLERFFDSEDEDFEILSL
Myeloid diff: inducers of myeloid progenitor differentiation, confirmation, cell-based, GFP/Mac1 flow cytometry, cherry pick 01 | shares compounds with Myeloid diff 2 | ER-HoxA9 myeloid progenitors, GFP/Mac1 double-positive flow | calls only | hit rate 2% among 2,300;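 active means share of green or green-and-red cells above 9 and 9% in run 1 or 4 and 3% in run 2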
GFP autofluor: flagged as fluorescent in myeloid differentiation counter-screen; hit rate 7.4% among 2,300; fluorescence response, % (concentration not given with the values); shares compounds with Myeloid diff 2; ER-HoxA9 myeloid progenitors, no estrogen, GFP autofluorescence flow cytometry; vehicle wells 0%, positive control 100%;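 active means over 5% cells positive for green fluorescent reporter, or over 2% positive for both it and APC stain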;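 further: range taken on the double positive population between DMSO and positive control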
Numbers without * were called inactive; i = inactive; ? = inconclusive; nt = no result given; + = active, no number. Sampled rows, rich in hits. Any-hit rate of the full collection: about 3.5%.

SMILES	SKN-1 block	Myeloid diff 2	M1 PAM	M1 ag	M1 antag	ATG4B inhibitor	Myeloid diff	GFP autofluor
Cc1cccc(NC(=S)N/N=C/c2ccc([N+](=O)[O-])s2)c1	44*	i	-14	-2	9	-19	i	62*
CC(OC(=O)c1cc[n+]([O-])cc1)C(=O)NCc1ccccc1 (centres undefined)	17	i	8	-3	-13	8	nt	nt
COc1ccc([C@H]2N[C@]3(CCCN(Cc4cccn4C)C3=O)[C@H]3C(=O)N(Cc4ccccc4)C(=O)[C@@H]23)cc1	-1	i	8	-3	-8	nt	i	1
CC(C)(C)c1ccc(NC(=O)CC2(C(F)(F)F)OCCO2)cc1	8	i	0	-5	0	0	i	2
O=C(NC(=S)NN1CCOCC1)c1cc(Br)ccc1Cl	-10	i	-5	-2	20	0	nt	nt
COc1ccc(C(=O)Nc2ccc(OCC(F)(F)C(F)F)c(C(F)(F)F)c2)cc1OC	4	i	1	-3	-18	0	nt	nt
CCN(CC)CCNC(=O)c1cc2c(-c3ccc(Cl)cc3)nn(C)c2s1	1	+	4	-11	-8	-7	i	0
COc1cc(S(=O)(=O)N2CCC(c3nc4ccccc4s3)CC2)ccc1S(=O)(=O)N1CC(C)CC(C)C1 (centres undefined)	-7	i	23	3	-18	4	i	1
O=S(=O)(NCc1ccccc1Br)c1cccs1	-37	i	4	-1	-7	9	i	0
Cc1nnc(N2CCCC(C(=O)Nc3cc(F)ccc3F)C2)c2nn(-c3ccccc3)c(C)c12 (centres undefined)	26	i	-18	-6	32	-5	nt	nt
CC(C)CC(=O)Nc1ccc(-c2cn3ccsc3n2)cc1	9	i	3	-4	-12	-1	nt	nt
Nc1ccc2c3c(cccc13)C(=O)N(c1ccccc1)C2=O	-18	+	-24	121*	52*	-18	i	0
Oc1ccccc1N=Cc1sc2ccccc2c1Cl	2	+	8	-7	-5	-14	i	0
Cc1ccc(C(=O)NCC(=O)OC(C)C(=O)Nc2ccc(N(C)C)cc2)s1 (centres undefined)	2	i	8	-1	-13	-5	nt	nt
Cc1nn(C)c(Sc2ccccc2N)c1[N+](=O)[O-]	12	i	7	-6	-1	-12	i	1
COc1ccc(CC(=O)N2CCCc3ccccc32)cc1OC	11	i	16	-7	-24	-5	nt	nt
COc1ccc(-c2c[n+]3c(n2-c2ccccc2)CCCCC3)cc1	9	i	-1	-11	7	-3	nt	nt
CC(C)(C)c1ccc(-c2noc(CCC(=O)NCC3CCCO3)n2)cc1 (centres undefined)	2	i	8	6	5	-1	i	0
COc1ccc(-n2c(Cc3cccn3C)nnc2SCC(=O)Nc2nc(C)cs2)cc1	4	i	6	-9	-13	2	i	0
CCCCNc1c(-c2cc3ccccc3o2)nc2nc(C)cc(C)n12	17	+	nt	nt	nt	nt	i	1
Cc1ccc(S(=O)(=O)N2CCCC2=O)c(C)c1N(C)S(C)(=O)=O	-10	i	8	-3	-15	-6	nt	nt
COc1ccc2nc(NC(=O)c3ccc([N+](=O)[O-])o3)sc2c1	6	i	-2	-3	-3	-5	i	1
Cc1ccc(-c2nnc(N(C)C(=O)c3cccnc3)s2)cc1	9	i	6	1	-10	-12	i	0
O=S(=O)(c1ccc(OC(F)(F)F)cc1)N1CCCC(c2ccccc2)C1 (centres undefined)	-6	i	14	-1	-12	-8	nt	nt
CCCNCc1nnc(-c2ccccc2Cl)o1	1	i	8	-8	-7	10	nt	nt
SMILES	SKN-1 block	Myeloid diff 2	M1 PAM	M1 ag	M1 antag	ATG4B inhibitor	Myeloid diff	GFP autofluor
COc1ccc2c(c1)CCC(C)N2S(=O)(=O)c1ccc(C2CNC(=O)C2)cc1 (centres undefined)	3	nt	11	-2	-11	-4	i	0
CCOc1ccccc1C(=O)Nn1c(C2CCC2)nc2ccccc2c1=O	19	+	-8	-2	4	-1	i	0
Cc1ccc(-c2nnc(N3CCOCC3)c3ccccc23)cc1S(=O)(=O)N(C)C	7	i	10	-4	-13	2	nt	nt
CC12C(=O)N(CCC(=O)O)C(=O)C1C1C=CC2C1 (centres undefined)	1	+	4	-1	-2	-11	i	0
C[C@H](CO)N1C[C@H](C)[C@@H](CN(C)Cc2ccncc2)Oc2c(NS(=O)(=O)c3cn(C)cn3)cccc2C1=O	6	i	6	-2	-6	1	nt	nt
CCNC(=O)NC(=O)CSc1ccc(S(=O)(=O)N(C)C2CCCCC2)cn1	-10	i	-4	0	10	7	nt	nt
CCCC1=[N+](CC(=O)c2ccccc2)CCn2cccc21	7	i	1	-7	1	1	i	3
Cc1cc(C)cc(C(=O)O/N=C(\N)c2ccc(Br)cc2)c1	-21	i	11	-7	-4	-4	nt	nt
O=C1NC[C@H](CCCCN2CCN(Cc3ccccc3)C(=O)C2=O)N(CCc2ccc(O)cc2)C1=O	2	i	nt	nt	nt	nt	nt	nt
COc1ccc(-c2cc(-c3cc(OC)ccc3O)[nH]n2)cc1	26	i	-2	-4	6	6	i	1
COc1ccc(CC(N)c2csc(NC(=O)c3cc(C(C)(C)C)nn3Cc3ccccc3)n2)cc1 (centres undefined)	2	+	4	-2	-8	nt	i	0
O=C(NNC(=O)C12CC3CC(CC(C3)C1)C2)c1ccccc1O	5	i	2	0	-1	-3	nt	nt
CCOP(=O)(OCC)C(NC(=O)Nc1ccc(C)cc1)C(N)=O (centres undefined)	3	+	4	-3	-5	-3	i	0
COCCN(C(=O)CCl)C(C(=O)NC1CCCCC1)c1ccccc1C (centres undefined)	8	i	6	-7	-9	2	nt	nt
